Measured values taken from the supplement of paper PMC11732987, “Enantioselective OTUD7B fragment discovery through chemoproteomics screening and high-throughput optimisation” (Communications Chemistry, 2025).

Experiments:
Test in all cases: log2 ratio of Biotin-Ahx-Ub-VS probe labelling (fragment/DMSO); higher = less target engagement (more negative = stronger competition), active = hit call of the paper (q ≤ 0.05, log2 ratio ≤ -1)
Conditions in all cases: compound concentration: 200 uM; treatment time: 3 h
[1] = biological target: T1, OTUD6B (UniProt Q8N6M0)
T1 sequence (whole entry): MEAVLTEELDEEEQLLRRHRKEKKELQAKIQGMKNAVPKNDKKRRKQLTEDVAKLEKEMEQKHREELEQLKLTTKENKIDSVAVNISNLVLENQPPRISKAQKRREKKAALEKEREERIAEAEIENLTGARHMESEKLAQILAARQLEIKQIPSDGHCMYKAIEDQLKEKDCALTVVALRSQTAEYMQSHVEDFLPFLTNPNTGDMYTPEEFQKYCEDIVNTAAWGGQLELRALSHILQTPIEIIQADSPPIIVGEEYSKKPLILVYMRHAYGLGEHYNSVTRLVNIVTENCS
Method in brief: (§1)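 Fragment (200 µM) or vehicle was incubated for 3 h with triplicate HEK293T lysate samples of 495 µg, which were then treated with Biotin-Ahx-Ub-VS at 0.5 µM final for 1 h. Labelled DUBs were enriched on NeutrAvidin, digested with LysC and trypsin, and analysed by diaPASEF LC-MS/MS. Values are average log2 fragment/vehicle ratios from an unpaired t-test on global-median-normalised Spectronaut label-free quantities, using proteins with ≥2 unique peptides.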

[2] = biological target: T2, OTUD7B (UniProt Q6GQQ9)
T2 sequence (whole entry): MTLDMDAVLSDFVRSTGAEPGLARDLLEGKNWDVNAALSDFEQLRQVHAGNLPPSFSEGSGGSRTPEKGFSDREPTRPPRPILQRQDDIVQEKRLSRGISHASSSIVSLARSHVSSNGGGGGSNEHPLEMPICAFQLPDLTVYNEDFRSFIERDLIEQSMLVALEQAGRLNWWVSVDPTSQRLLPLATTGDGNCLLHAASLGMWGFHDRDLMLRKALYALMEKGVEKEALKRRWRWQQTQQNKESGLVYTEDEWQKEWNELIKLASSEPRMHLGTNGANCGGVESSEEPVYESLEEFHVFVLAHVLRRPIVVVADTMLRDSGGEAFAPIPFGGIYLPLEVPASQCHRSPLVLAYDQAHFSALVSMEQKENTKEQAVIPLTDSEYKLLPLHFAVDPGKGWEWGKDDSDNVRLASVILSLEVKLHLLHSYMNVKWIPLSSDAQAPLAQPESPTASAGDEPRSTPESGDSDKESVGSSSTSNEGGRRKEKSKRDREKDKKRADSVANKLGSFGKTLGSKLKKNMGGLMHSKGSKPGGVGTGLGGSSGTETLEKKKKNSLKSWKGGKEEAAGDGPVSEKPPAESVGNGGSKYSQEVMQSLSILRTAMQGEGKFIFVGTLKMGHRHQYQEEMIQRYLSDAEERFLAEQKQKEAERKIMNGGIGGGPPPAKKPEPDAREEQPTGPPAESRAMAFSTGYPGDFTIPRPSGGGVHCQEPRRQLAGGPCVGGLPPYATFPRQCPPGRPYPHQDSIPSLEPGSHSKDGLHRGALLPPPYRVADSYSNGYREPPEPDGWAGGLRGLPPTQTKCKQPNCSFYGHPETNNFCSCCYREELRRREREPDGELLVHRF
Method in brief: as §1

[3] = biological target: PRPF8 (UniProt Q6P2Q9)
Method in brief: as §1

[4] = biological target: T3, PSMD7 (UniProt P51665)
T3 sequence (whole entry): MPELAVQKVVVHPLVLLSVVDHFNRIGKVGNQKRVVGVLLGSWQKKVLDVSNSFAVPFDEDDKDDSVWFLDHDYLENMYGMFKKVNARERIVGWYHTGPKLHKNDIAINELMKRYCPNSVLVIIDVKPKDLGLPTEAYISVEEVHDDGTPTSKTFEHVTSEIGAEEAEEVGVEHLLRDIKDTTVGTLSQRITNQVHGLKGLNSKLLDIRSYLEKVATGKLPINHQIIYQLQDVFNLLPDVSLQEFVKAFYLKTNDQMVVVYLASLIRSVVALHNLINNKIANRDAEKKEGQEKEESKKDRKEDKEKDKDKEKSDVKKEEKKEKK
Method in brief: as §1

[5] = biological target: UCHL1 (UniProt P09936)
Method in brief: as §1

[6] = biological target: T4, UCHL3 (UniProt P15374)
T4 sequence (whole entry): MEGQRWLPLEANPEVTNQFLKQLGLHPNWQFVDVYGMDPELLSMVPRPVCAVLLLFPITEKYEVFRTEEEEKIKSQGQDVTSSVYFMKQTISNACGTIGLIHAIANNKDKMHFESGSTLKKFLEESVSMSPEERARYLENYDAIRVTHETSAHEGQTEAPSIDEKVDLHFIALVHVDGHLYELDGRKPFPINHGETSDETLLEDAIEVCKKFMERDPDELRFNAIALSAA
Method in brief: as §1

[7] = biological target: T5, UCHL5 (UniProt Q9Y5K5)
T5 sequence (whole entry): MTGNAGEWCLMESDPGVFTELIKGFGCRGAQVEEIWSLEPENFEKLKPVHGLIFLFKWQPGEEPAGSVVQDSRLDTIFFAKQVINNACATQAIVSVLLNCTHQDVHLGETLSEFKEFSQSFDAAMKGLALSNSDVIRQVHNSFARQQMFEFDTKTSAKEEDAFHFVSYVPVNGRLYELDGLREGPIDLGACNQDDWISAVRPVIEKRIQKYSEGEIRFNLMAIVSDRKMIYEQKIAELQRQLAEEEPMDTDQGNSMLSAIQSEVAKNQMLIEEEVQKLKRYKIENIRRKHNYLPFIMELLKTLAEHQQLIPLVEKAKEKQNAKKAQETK
Method in brief: as §1

[8] = biological target: USP10 (UniProt Q14694)
Method in brief: as §1

[9] = biological target: T6, USP15 (UniProt Q9Y4E8)
T6 sequence (whole entry): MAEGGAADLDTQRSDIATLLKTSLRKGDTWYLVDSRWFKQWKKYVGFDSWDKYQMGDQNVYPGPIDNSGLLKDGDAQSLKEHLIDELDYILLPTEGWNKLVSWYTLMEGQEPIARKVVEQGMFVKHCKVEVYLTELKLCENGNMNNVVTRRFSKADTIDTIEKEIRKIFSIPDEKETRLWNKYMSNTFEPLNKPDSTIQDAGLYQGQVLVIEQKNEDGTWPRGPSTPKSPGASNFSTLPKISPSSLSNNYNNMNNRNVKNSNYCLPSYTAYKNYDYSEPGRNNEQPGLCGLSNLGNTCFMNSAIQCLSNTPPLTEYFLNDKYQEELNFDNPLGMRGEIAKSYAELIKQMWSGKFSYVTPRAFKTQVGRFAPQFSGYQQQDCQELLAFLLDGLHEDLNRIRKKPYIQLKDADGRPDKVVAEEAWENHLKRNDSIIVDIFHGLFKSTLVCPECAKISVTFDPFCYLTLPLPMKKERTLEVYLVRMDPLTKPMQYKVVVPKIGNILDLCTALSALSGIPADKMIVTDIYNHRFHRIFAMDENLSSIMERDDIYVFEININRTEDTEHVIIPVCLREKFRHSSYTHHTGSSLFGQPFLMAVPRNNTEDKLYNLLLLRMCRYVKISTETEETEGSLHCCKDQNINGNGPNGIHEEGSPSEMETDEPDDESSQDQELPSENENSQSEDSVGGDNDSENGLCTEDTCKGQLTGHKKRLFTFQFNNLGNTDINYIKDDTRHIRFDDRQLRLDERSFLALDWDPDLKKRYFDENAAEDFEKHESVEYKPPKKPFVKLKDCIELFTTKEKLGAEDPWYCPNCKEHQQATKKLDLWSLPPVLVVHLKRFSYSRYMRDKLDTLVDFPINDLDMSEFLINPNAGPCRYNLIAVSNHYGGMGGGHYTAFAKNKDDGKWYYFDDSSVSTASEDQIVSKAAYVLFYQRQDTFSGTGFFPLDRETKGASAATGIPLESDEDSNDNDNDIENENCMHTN
Method in brief: as §1

[10] = biological target: USP16 (UniProt Q9Y5T5)
Method in brief: as §1

Measured: log2 ratio of Biotin-Ahx-Ub-VS probe labelling

UCHL1, sequence (P09936 whole entry, looked up): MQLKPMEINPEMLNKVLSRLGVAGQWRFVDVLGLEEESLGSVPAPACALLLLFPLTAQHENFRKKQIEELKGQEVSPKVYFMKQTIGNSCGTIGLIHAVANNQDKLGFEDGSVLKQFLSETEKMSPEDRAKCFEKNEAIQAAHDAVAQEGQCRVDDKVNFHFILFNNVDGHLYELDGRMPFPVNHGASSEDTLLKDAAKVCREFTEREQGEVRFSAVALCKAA
USP10, sequence (Q14694 whole entry): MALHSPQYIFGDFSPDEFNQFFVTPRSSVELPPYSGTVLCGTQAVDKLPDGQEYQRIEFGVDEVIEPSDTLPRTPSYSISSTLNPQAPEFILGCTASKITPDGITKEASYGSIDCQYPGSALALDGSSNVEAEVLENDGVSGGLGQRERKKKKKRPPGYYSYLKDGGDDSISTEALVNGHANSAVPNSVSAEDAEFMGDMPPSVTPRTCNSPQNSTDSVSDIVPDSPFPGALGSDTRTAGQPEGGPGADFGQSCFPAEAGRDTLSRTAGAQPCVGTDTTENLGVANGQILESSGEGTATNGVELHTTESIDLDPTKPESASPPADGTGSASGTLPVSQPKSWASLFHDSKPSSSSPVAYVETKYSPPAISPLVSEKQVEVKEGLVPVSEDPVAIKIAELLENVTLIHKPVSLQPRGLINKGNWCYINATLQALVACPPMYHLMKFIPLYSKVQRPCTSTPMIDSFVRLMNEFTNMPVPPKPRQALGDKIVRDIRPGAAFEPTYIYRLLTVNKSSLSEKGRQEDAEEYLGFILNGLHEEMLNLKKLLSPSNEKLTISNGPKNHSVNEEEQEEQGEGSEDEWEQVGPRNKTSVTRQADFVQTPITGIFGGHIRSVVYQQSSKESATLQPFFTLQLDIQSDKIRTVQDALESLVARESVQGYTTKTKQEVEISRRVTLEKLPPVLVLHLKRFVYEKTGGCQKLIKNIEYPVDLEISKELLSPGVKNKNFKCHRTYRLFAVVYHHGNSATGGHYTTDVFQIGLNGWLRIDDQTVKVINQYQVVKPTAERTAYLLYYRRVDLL
USP16, sequence (Q9Y5T5 whole entry, looked up): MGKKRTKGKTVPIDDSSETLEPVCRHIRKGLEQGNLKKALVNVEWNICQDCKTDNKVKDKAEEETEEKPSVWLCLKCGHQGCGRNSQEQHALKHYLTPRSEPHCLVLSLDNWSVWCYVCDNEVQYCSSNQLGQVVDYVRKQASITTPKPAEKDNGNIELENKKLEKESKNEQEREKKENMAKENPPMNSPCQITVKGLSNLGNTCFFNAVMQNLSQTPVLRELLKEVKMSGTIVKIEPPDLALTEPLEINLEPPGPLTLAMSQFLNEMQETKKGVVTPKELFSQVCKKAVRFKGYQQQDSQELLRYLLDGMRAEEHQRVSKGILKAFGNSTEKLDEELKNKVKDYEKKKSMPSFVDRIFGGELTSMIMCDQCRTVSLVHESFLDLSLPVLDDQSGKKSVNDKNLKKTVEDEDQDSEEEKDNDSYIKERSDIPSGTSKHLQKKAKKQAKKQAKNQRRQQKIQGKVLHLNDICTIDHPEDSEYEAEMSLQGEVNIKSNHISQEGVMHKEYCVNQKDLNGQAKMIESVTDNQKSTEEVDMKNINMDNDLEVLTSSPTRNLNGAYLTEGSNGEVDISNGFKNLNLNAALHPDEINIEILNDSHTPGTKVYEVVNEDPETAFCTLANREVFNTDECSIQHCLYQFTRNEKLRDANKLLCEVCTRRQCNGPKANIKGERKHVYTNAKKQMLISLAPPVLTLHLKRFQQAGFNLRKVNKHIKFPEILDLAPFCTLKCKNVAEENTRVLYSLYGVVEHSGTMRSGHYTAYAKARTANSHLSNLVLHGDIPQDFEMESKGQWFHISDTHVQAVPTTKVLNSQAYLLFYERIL

Cc1ccc(CN(C)C(=O)CCl)o1
inactive: [1] 0.0695 | [2] -0.158 | [3] -0.0488 | [4] 0.0152 | [6] 0.611 | [7] -0.238 | [8] -0.157 | [9] -0.201 | [10] -0.0354
active: [5] -1.38
